Source: PubChem BioAssay (National Center for Advancing Translational Sciences (NCATS))
Only some compounds are listed: those with a hit (about 2% of all), similar ones and a draw of the others.
LDHA block – inhibitors of human lactate dehydrogenase A. P00338. purified LDHA, NADH/diaphorase-resazurin fluorescence; active compounds read low. activity change, % (values are at about 110 or 230 µM). 480,000 compounds, 0.15% hits. AID 1347041; in the data active means activity change below about -30%; inconclusive means mostly about -25% to -30%;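 further: plate controls were DMSO wells for no effect and wells without enzyme for full effect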
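LDH5 2 nM; NADH 0.06 mM, pyruvate 0.2 mM; 200 mM Tris pH 7.4, EDTA, Tween-20; 5 min RT. Detection: diaphorase 0.133 mg/mL + resazurin 37 µM, fluorescence ex540/em590 at 0 and 20 min; normalized to enzyme-free and DMSO wells.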
mIDH1 inhibitor – human IDH1 R132H inhibition; 390,000 compounds, 0.093% hits; IDH1-R132H enzyme, NADPH consumption, diaphorase/resazurin fluorescence; Potency, µM (top dose mostly 76.6 µM), for inactives: top-dose activity change, negative = inhibition, actives largely listed as inhibitors; O75874; further: potency means the concentration at half of the fitted maximal effect; on the % scale 0 is the no-effect control and ±100 the full control effect; nearly all actives have a fitted effect of over 65% in size
Target sequence (O75874 whole entry R132H, stated change not applied): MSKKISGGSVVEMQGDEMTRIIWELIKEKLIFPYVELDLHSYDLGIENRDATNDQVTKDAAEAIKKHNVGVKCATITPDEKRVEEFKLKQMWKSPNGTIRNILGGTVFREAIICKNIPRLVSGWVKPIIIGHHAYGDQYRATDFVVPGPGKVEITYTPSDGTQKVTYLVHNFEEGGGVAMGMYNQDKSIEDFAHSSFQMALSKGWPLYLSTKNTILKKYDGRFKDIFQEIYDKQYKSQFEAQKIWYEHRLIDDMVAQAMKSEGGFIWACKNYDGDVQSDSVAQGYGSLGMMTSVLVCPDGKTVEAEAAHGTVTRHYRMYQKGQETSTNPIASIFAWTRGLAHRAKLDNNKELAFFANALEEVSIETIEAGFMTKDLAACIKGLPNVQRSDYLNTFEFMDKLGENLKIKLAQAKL
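IDH1-R132H (0.5 ug/mL) preincubated 30 min with compound, then NADPH (0.016 mM) and alpha-KG (2 mM) added; 80 min at RT, pH 7.5. Remaining NADPH coupled via diaphorase/resazurin to fluorescence (540/590 nm); concentration-response curves normalized to no-enzyme control.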
TDP-43 yeast inh – inhibitors of TDP-43 toxicity in yeast; TDP-43 expressing yeast growth rescue, BacTiter-Glo, 24 h; Potency, µM (doses to about 46.1 µM), inactives show at the highest dose growth rescue (activation), actives largely listed as activators; 410,000 compounds, 1.8% hits; further: potency means the concentration at half of the fitted maximal effect; % of control where 0% means no effect; nearly all actives have a fitted effect of over 50% in size
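Readout is BacTiter-Glo luminescence of cell growth, so inhibitors register as activators. TDP-43-expressing yeast at OD600=0.02 in galactose medium, after raffinose pregrowth to mid-log, were incubated with compound for 24 hr at 30 deg C.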
Abeta rescue – A-beta toxicity reversal in yeast. Potency, µM (highest dose often 46.1 µM), usual class: activators. 410,000 compounds, 0.063% hits. yeast expressing A-beta42, growth rescue, OD600, 48 h; response scale: 0% DMSO, 100% iron-clioquinol control; further: potency means the concentration at half of the fitted maximal effect; nearly all actives have a fitted effect of over 55% in size
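Yeast A-beta toxicity model in growth medium with pinned compounds, 48 h at 30 C; growth read as absorbance at 600 nm. Normalized to FeCl3/clioquinol equimolar mix (positive) and DMSO (negative).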
FUS suppressor – suppressors of FUS proteinopathy in yeast; S. cerevisiae FUS-expressing, growth rescue, OD600, 24 h; Potency, µM (highest dose often 76.6 µM), usual class: activators; 390,000 compounds, 0.24% hits;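 further: potency means the concentration at half of the fitted maximal effect; plate controls were DMSO vehicle for no effect and reference control for full effect; nearly all actives have a fitted effect of over 55% in size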
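Read-out: OD at 600 nm after 24hr at 30C, reporting rescue of FUS-induced yeast toxicity. Cells at OD 0.005 in galactose (2%) minimal medium; compounds tested in a dilution series; CP55940 titration from 92uM final as control.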
aSyn yeast inh – rescues yeast growth from alpha-synuclein toxicity; Yeast expressing alpha-synuclein, growth rescue, BacTiter-Glo, 24 h; AID 652106; Potency, µM (titrated, usually from 46.1 µM), for inactives: at the highest dose growth rescue (activation), hits mostly activators; 370,000 compounds, 0.14% hits; further: potency means the concentration at half of the fitted maximal effect; % of control where 0% means no effect; nearly all actives have a fitted effect of over 65% in size
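Galactose-induced alpha-syn yeast (OD600=0.02, raffinose-pregrown) + pinned cpd, 24 hr, 30 deg C; growth by BacTiter-Glo luminescence. Growth restoration scores as activation.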
* marks the source's active call; other numbers are inactive results; i = inactive; ? = inconclusive; . = no result given; ! = repeats disagree; [ ] = remark or other dose. Unless noted, the call rests on the fitted dose curve; in most records, active means well fitted curve in the direction sought with a large enough effect; inconclusive means small, poorly fitted or top-dose-only effect, or another doubt; inactive means no such curve, though single readings can be large; an effect the other way counts as inactive or inconclusive.

SMILES	LDHA block	mIDH1 inhibitor	TDP-43 yeast inh	Abeta rescue	FUS suppressor	aSyn yeast inh
CCN(CC)C(CNS(=O)(=O)c1ccc(C)cc1)c1ccsc1 (stereo not given)	-3.1	.	.	.	.	.
COC(=O)c1cc(OC)c(OC)cc1NC(=O)C(C)Sc1ccc(C)cc1 (stereo not given)	3.3	1.8%	-0.6%	i	?	18.6%
O=C(/C=C/c1ccco1)OC(C(=O)c1ccccc1)c1ccccc1 (stereo not given)	-4.4	.	.	.	.	.
CCOc1cc(/C=N\O)cc(Cl)c1OCC	0.9	15.3%	10µM*	i	i	-3.4%
CCCCCOc1ccc(C(=O)NCC2(c3ccccc3)CCOCC2)cc1	-5.4	5.7%	-10.1%	i	?	3.1%
CCOC(=O)c1cc(C)n(CCc2ccccc2)c1C	0.3	4.7%	7.8%	i	i	-8.9%
CCc1nn(CCCC(=O)NCc2ccc(OC(C)C)cc2)c(=O)c2cc3occc3n12	-0.3	-2.7%	7.0%	i	31.6µM*!	-3.4%
Clc1cccc(OCc2nnc(-c3ccccc3Br)o2)c1	-5.6	24.8%	17.8µM*	i	i	?
Cc1nc(SCC(=O)Nc2cccc3ccccc23)oc1C	13.5	.	.	.	.	.
N#Cc1ccc(CNCc2ccc(CN3CCCC3)cc2)cc1	4.1	.	.	.	.	.
COc1ccc(OC)c(NS(=O)(=O)c2ccc(-c3cc(C)no3)s2)c1	4.8	-6.8%	15.8µM*	i	i	.
Oc1ccc(Cl)cc1C=NCc1ccc(F)c(Cl)c1	7.3	.	.	.	.	.
CCOc1cccc(C(=O)N/N=C/c2coc3ccccc3c2=O)c1	3.2	-7.9%	22.4µM*	i	i	1.1%
O=C(C1CCCN(Cc2cccnc2)C1)N1CCCCC1 (stereo not given)	-36.1*	6.7%	1.3%	i	i	-2.2%
NC(=O)c1cc(Cc2ccccc2)sc1NC(=O)c1ccncc1	-0.6	.	.	.	.	.
CCC(=O)Oc1ccc(-c2nc3ccccc3c(=O)o2)cc1	-6.4	-11.8%	3.98µM*	i	i	.
CC1(C(=O)Nc2cccc3cccnc23)CCN1C(=O)Cc1ccc(Cl)cc1Cl (stereo not given)	-0.7	.	20µM*	i	i	-2.8%
Cc1ccc(NC(=O)CSc2nc3ccccc3nc2N2CCOCC2)cc1	-3.9	-20.8%	?	i	31.6µM*!	11.9%
COc1cc(C2c3c(-c4ccccc4)n[nH]c3C(=O)N2c2ccccc2)ccc1O (stereo not given)	-3.7	-15.3%	-2.5%	i	i	-2.5%
CSc1ccc(/C=C2\CCc3ccccc3C2=O)cc1	8.0	.	.	.	.	.
Brc1cc2c(cc1Br)OCCOCCOCCO2	-1.7	1.1%	20µM*	i	i	0.1%
CC(C)(C)C(=O)NC(=S)Nc1cc(C(F)(F)F)ccc1N1CCOCC1	1.5	5.1%	3.7%	i	i	18.5%
Oc1ccccc1-c1nc(NCC2CCCO2)c2ccccc2n1 (stereo not given)	-5.1	-2.2%	11.2µM*	i	i	-8.9%
N#C/C(=C\c1cc(Br)c(I)o1)c1nc2ccccc2[nH]1	0.7	.	.	.	.	.
Nc1ccc(Sc2ccc([N+](=O)[O-])cc2)cc1	-2.2	4.9%	?	i	i	20µM*
SMILES	LDHA block	mIDH1 inhibitor	TDP-43 yeast inh	Abeta rescue	FUS suppressor	aSyn yeast inh
Cc1ccc(-c2ccc(C=O)o2)cc1	-9.2	.	.	.	.	.
N/C(=N\OC(=O)c1ccc2ccccc2c1)c1ccccn1	-2.3	12.0%	-13.1%[0.397 µM]	i	i	-6.8%
Cc1c(-c2ccccc2)sc2nc[nH]c(=S)c12	-8.3	-5.1%	15.8µM*	?	i	-4.1%
COc1ccc(S(=O)(=O)Nc2cc(Cl)ccc2OC)cc1	-2.9	3.9%	3.16µM*	i	.	24.5%
CCOc1ccc(CCN2C(=O)C(=O)N([C@@H](Cc3ccccc3)CN3CCC[C@H]3CN3C(=O)C(=O)NC[C@@H]3Cc3ccc(O)cc3)C[C@@H]2Cc2ccc(O)cc2)cc1	-7.9	.	15.8%	i	?	2.9%
OC(COc1ccccc1)Cn1c2ccccc2c2ccccc21 (stereo not given)	2.5	4.0%	17.8µM*	?	.	21.8%
Cc1ccc(OCC(=O)NCCCNC(=O)c2cnccn2)cc1C	-1.9	-6.1%	-13.7%	i	i	-0.3%
O=C(Nc1cccc2c1[nH]c(=O)c1ccccc12)C(F)(F)F	-2.9	-2.1%	15.0%	i	i	-6.0%
